Source: PubChem BioAssay
esBAF inh = blocks esBAF chromatin remodeling in mouse ES cells; Bmi1-luciferase knock-in reporter, 24 h; 100% = twice the neutral-well signal; reporter increase, % at 12.5 µM; 350,000 tested, 2% active; in the data active = activation above about 40%; inconclusive = no clear call, values can overlap the other calls;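 note: 0% = median of the plate's neutral control wells and 100% = double that signal; a rise in the Bmi1 reporter signal indicates esBAF inhibition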
Wnt bcat act = activates Wnt/beta-catenin signaling in a reporter cell assay | activation, % at 9.35 µM | 300,000 tested, 1.2% active | activator, plate reader; in the data active = activation above about 30%, passing the limit was not always enough; inconclusive = no clear call, values can overlap the other calls;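 note: 0% = neutral control wells and 100% = positive control wells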
FXN GAA850 act = activators of GAA850 frataxin (FXN) promoter; HEK293 lucGAA850 FXN promoter luciferase reporter, 24 h; percent of 10 µM SAHA response; activation, % at 6 µM; 360,000 tested, 0.56% active; AID 540364;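 active = activation above the average of all compounds screened plus 3 SD, cutoff fixed separately per campaign, cut at about 7.5% in these data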;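 note: 0% = DMSO wells and 100% = 10 µM SAHA wells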
MITF act = MITF TRPM1 promoter activation in melanoma cells | SK-MEL-5 TRPM1-promoter luciferase, 24 h; % of positive control, neutral wells = 0 | activation, % at 12.5 µM | 300,000 tested, 0.75% active | AID 588334;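 active = mean activation of at least 80% with every replicate also reaching 80%; inconclusive = mean reaches 80% but some replicate falls short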;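 note: 0% = neutral control wells and 100% = parthenolide positive control wells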
Numbers without * were called inactive; ? = inconclusive; . = no result shown. Rows were chosen to be rich in hits. Some 2.8% of all compounds tested hit in one or more screens of this group.

SMILES	esBAF inh	Wnt bcat act	FXN GAA850 act	MITF act
CCS(=O)(=O)Nc1ccc2c(c1)C(=O)N(C)[C@@H]1CC[C@@H](CC(=O)N3CCOCC3)O[C@@H]1CO2	-3	.	.	.
Cn1c(=N)n(CC(=O)c2cccs2)c2ccccc21	44*	29	7	12
O=C(Nc1ccc(-c2nc3ncccc3o2)cc1)c1ccc(Br)o1	36	21	1	30
COc1ccc(-c2nc(CS(=O)CC(=O)NC3CCCC3)c(C)o2)cc1OC (stereo unspecified)	6	0	1	-9
Cc1cc(C(=O)NC(=S)Nc2cccc(NC(=O)C(C)C)c2)ccc1[N+](=O)[O-]	49*	10	3	23
CC(=O)Nc1cccc(NC(=O)c2cc3ccccc3o2)c1	.	51*	2	?
O=C(C[C@@H]1C[C@@H]2c3cc(NC(=O)c4ccc5c(c4)OCO5)ccc3O[C@@H]2[C@@H](CO)O1)NCc1cc(F)ccc1F	17	.	.	.
COc1ccc(-c2noc(C3CCCN(C(=O)Nc4ccccc4)C3)n2)cc1 (stereo unspecified)	59*	-1	3	4
O=C(Nc1ccc2c(c1)OCO2)c1cccc(Cl)c1	64*	-1	1	104*
COc1ccc2c(c1)Cc1sc(NC(=O)c3ccco3)nc1-2	46*	.	4	65
O=C(c1ccc(NS(=O)(=O)c2cccc3cccnc23)cc1)N1CCCCC1	.	-1	0	12
Cc1nc2nc(-c3ccccc3)nn2c(C)c1Cl	.	.	6	18
Brc1ccc(-c2nc(-c3ccccc3)no2)o1	24	50*	4	26
COc1ccccc1C1C(C#N)=C(N)N(N(C)C)C2=C1C(=O)CC(C)(C)C2 (stereo unspecified)	-1	40*	1	-4
O=C(Nc1ccc(-c2nc3ncccc3o2)cc1)c1ccco1	.	27	7	104*
O=C(C[C@H]1C[C@@H]2c3cc(NC(=O)C4CCOCC4)ccc3O[C@@H]2[C@@H](CO)O1)NCCc1ccccc1	-5	.	.	.
Cc1ccc(C)c(OCc2nc(-c3cccnc3)no2)c1	16	.	1	35
NC(=N\N=Cc1ccccc1)/C(N)=N/N=Cc1ccccc1	50*	-4	7	.
CC(=O)Nc1cccc(OCCCNC(=O)c2ccc(C(C)(C)C)cc2)c1	-2	31*	3	.
CC1CC(=O)Nc2ccccc2N1C(=O)Nc1ccc(F)cc1F (stereo unspecified)	2	-1	1	-2
CCCn1cnc2cc(NCc3ccc(Br)cc3)ccc21	52*	2	5	46
C[C@H]1CCCCO[C@H](CN(C)C(=O)Nc2ccc3c(c2)OCO3)[C@@H](C)CN([C@@H](C)CO)C(=O)c2cc(NS(=O)(=O)c3ccccc3)ccc2O1	-2	.	.	.
CSc1nc2ccc(NC(=O)c3ccco3)cc2s1	.	.	6	88*
Cc1ccc(C(=O)N/C(N)=N/c2nc3ccccc3o2)cc1	43*	.	5	51
CCCC#Cc1cnc2c(c1)C(=O)N([C@@H](C)CO)C[C@@H](C)[C@H](CN(C)CCC)O2	-3	.	.	.
SMILES	esBAF inh	Wnt bcat act	FXN GAA850 act	MITF act
C[C@@H]1CN([C@@H](C)CO)S(=O)(=O)c2ccc(-c3cccc(C(=O)N(C)C)c3)cc2O[C@@H]1CN(C)C(=O)Cc1ccccn1	0	.	.	.
CCCn1cnc2cc(NCc3cccc(OC)c3)ccc21	52*	21	5	66
Cc1ccc(CSCc2nc3ccccc3[nH]2)cc1	.	0	4	4
COc1ccc(/C=C/C(=O)NC(=S)Nc2ccccn2)cc1	48*	12	6	55
O=C(Nc1ccccn1)C12CC3CC(C1)CC(C(=O)Nc1ccccn1)(C3)C2	.	-2	-2	8
CSc1nc2ccc(NC(=O)c3ccc(F)c(F)c3)cc2s1	.	51*	3	70
CSc1ccccc1OCc1cc(C(=O)N2CCSCC2)no1	69*	26	7	133*
COc1ccc(C#Cc2ccc3c(c2)[C@@H]2[C@@H](CCN2C(=O)c2ccncc2)[C@@H](CO)N3C)cc1	2	.	.	.
C[C@@H]1CN([C@@H](C)CO)C(=O)c2cc(C#CC(C)(C)O)cnc2O[C@@H]1CN(C)C(=O)C1CCCCC1	-7	.	.	.
Cc1noc(C)c1S(=O)(=O)N(C)C[C@@H]1Oc2ccc(NS(=O)(=O)c3cccs3)cc2CC(=O)N([C@@H](C)CO)C[C@H]1C	4	.	.	.
O=c1nc2sc3ccccc3n2c(=O)n1-c1cccc(Cl)c1	76*	.	5	.
COC(=O)C[C@@H]1CC[C@@H]2[C@@H](COc3ccc(NC(=O)c4cccc(F)c4)cc3C(=O)N2C)O1	3	.	.	.
OC1c2cc(Br)ccc2N=C2CCCCCN21 (stereo unspecified)	44*	-3	1	.
C/C(=N\NC(=O)c1cc2ccccc2cc1O)c1ccccn1	-55	14	5	-72
Cc1ccc(S(=O)(=O)Nc2ccc3c(c2)C(=O)N([C@@H](C)CO)C[C@@H](C)[C@H](CN(C)C(=O)c2ccccc2)OCCCC[C@H](C)O3)cc1	5	.	.	.
C[C@@H]1CCCCO[C@@H](CN(C)Cc2ccc3c(c2)OCO3)[C@@H](C)CN([C@@H](C)CO)C(=O)c2cc(NC(=O)c3ccncc3)ccc2O1	2	.	.	.
CCCc1ccc(OCc2nc(-c3ccc(NC(=O)c4cccs4)cc3)no2)cc1	.	1	7	94*
C#Cc1cccc(NC(=O)c2ccc(Cl)cc2Cl)c1	53*	22	5	94*
C[C@H](CO)N1C[C@H](C)[C@@H](CN(C)C(=O)CCN2CCCCC2)Oc2ncc(C#CCN(C)C)cc2C1=O	0	.	.	.
Cc1nn(C)cc1NC(=O)C[C@@H]1CC[C@H]2[C@H](COc3ccc(NC(=O)C(C)C)cc3C(=O)N2C)O1	-1	.	.	.
O=C1C2C3C=CC(C3)C2C(=O)N1c1cccc2ccccc12 (stereo unspecified)	-1	1	1	-9
CC(=O)Oc1ccc(Oc2ccc(-c3noc(C)n3)cc2)cc1	20	48*	1	.
CCOC(=O)c1ccc(NC(=O)C2CC3CCC2C3)cc1 (stereo unspecified)	.	46*	7	.
C[C@@H]1CN([C@@H](C)CO)S(=O)(=O)c2ccc(-c3cccnc3)cc2O[C@@H]1CN(C)C(=O)c1ccc2c(c1)OCO2	-7	.	.	.
COc1ccc(CN(C)C[C@@H]2OCCCC[C@@H](C)Oc3ccc(NC(=O)c4ccccc4)cc3C(=O)N([C@@H](C)CO)C[C@@H]2C)cc1	3	.	.	.
SMILES	esBAF inh	Wnt bcat act	FXN GAA850 act	MITF act
O=c1c2ccccc2oc2cc(C#CC3(O)CCCCC3)ccc12	-62	-16	-10	-46
CC(=O)N1N=C(c2ccc(Cl)cc2)OC1c1ccc(C(C)C)cc1 (stereo unspecified)	.	1	4	32
COc1ccccc1NC(=O)Nc1ccc(C)cn1	14	11	2	.
CCCN1C(=O)c2ccc(C(=O)Nc3ccc4c(c3)OCO4)cc2C1=O	63*	9	-1	66
O=C(C[C@@H]1C[C@@H]2c3cc(NS(=O)(=O)c4ccccc4)ccc3O[C@@H]2[C@H](CO)O1)NC1CCCC1	18	.	.	.
COc1ccc(NC(=O)N(C)C[C@@H]2OCCCC[C@@H](C)Oc3ccc(NS(=O)(=O)c4cn(C)cn4)cc3C(=O)N([C@H](C)CO)C[C@H]2C)cc1	-2	.	.	.
Cc1cc(C)c2c(N)c(C(=O)Nc3ccccc3F)sc2n1	50*	20	5	40
O=C(Nc1ccc(Cl)cc1)N1C[C@@H]2[C@H](c3ccccc31)[C@H](CO)N2C(=O)c1cccnc1	14	.	.	.
O=C(CCCc1ccccc1)c1ccccc1	23	31*	5	92*
O=C(C[C@@H]1C[C@@H]2c3cc(NC(=O)CC4CC4)ccc3O[C@@H]2[C@H](CO)O1)NCCc1ccccc1	-2	.	.	.
O=C(CCCC(=O)c1ccccc1)NCCc1ccccc1	-7	4	0	-4
